# PKM2 activator = PKM2 (human) enzyme activation. P14618. purified PKM2, Kinase-Glo ATP luminescence, activation; response scale: 0% is enzyme alone, no compound. Potency, µM (titrated, usually from 57.5 µM), hits mostly activators. hit rate 0.34% among 260,000. AID 1631; also: nearly all actives have a fitted effect of over 55% in size
#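 Purified hPK-M2 (>95%) run at intermediate activity with 0.1 mM ADP and 0.5 mM PEP in 50 mM imidazole pH 7.2, KCl, MgCl2; 1 h room temperature. ATP formed read by Kinase-Glo luminescence; normalized to uninhibited and no-enzyme controls.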
# APE1 inh-1 = inhibitors of human APE1 endonuclease; P27695; recombinant APE1, TAMRA/BHQ-2 abasic DNA cleavage fluorescence; Potency, µM (series often up to 65.8 µM), actives largely listed as inhibitors; hit rate 0.35% among 350,000; AID 2517; also: nearly all actives have a fitted effect of over 55% in size
#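 Step 1: APE1 (0.75 nM) with compound, 15 min RT. Step 2: add 50 nM fluorophore/quencher THF duplex. Step 3: three fluorescence reads 60 s apart (525/598 nm); read 3 minus read 1 = reaction progress.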
# RECQ1 inh = inhibitors of human RECQ1 DNA helicase | Potency, µM (highest dose often 57.3 µM), actives largely listed as inhibitors | P46063 | AID 2549 | hit rate 0.54% among 240,000 | RECQ1 DNA unwinding, red fluorescence kinetic read; also: nearly all actives have a fitted effect of over 30% in size
# Target sequence (P46063 whole entry, looked up): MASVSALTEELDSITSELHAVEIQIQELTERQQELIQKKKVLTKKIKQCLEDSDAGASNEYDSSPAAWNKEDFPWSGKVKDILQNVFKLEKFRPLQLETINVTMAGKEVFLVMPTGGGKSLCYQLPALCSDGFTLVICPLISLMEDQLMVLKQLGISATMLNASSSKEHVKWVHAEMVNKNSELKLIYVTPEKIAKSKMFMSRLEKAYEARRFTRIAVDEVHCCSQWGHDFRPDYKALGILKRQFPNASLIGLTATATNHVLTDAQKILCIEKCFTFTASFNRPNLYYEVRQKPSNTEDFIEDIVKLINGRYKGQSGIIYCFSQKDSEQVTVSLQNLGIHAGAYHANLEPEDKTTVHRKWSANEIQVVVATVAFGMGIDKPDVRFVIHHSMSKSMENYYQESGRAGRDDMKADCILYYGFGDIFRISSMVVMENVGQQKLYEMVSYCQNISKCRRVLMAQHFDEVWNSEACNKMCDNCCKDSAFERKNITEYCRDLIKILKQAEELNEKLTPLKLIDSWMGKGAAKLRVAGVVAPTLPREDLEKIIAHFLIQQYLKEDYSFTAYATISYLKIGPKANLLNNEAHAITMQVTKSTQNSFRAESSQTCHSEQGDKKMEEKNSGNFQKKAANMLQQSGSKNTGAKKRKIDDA
#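 RECQ1T1 50 nM; forked duplex (20 bp + 30-nt ss tails) 200 nM, ATP 2 mM final; pH 8.0, 2 mM MgCl2, 2.5 ug/ml poly(dI-dC); 15 min compound preincubation; discontinuous kinetic read over 2 h at RT.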
# KDM4E inh = inhibitors of human JMJD2E histone demethylase. Potency, µM (highest dose often 57.1 µM), most hits filed as inhibitors. hit rate 1.6% among 230,000. AID 2147. JMJD2E catalytic domain, FDH-coupled NADH fluorescence (FDH is formaldehyde dehydrogenase). B2RXH2; active = well fitted inhibition curve with a large enough effect, not every such curve was filed as active; inconclusive = small, poorly fitted or top-dose-only effect, or another doubt; inactive = no such curve, though single readings can be large or run the other way; also: nearly all actives have a fitted effect of over 50% in size
# BLM helicase inh = blocks DNA unwinding by human BLM helicase | P54132 | recombinant BLM DNA unwinding, fluorescence dequenching | Potency, µM (series often up to 56.1 µM), hits mostly inhibitors | hit rate 0.2% among 350,000 | AID 2528; also: nearly all actives have a fitted effect of over 35% in size
# DNA dye displace = displaces fluorescent dye from DNA, flagging APE1 artifacts; shares compounds with APE1 inh-1; DNA fluorescent dye displacement counterscreen, fluorescence; Potency, µM (doses to about 28.5 µM), usual class: inhibitors; hit rate 7% among 480; AID 2564;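 also: loss of thiazole orange fluorescence as the dye is displaced from duplex DNA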
# EndoIV counter = Endo IV (E. coli) inhibition counter-screen | shares compounds with APE1 inh-1 | E. coli Endo IV, fluorogenic AP-site DNA cleavage | Potency, µM (doses to about 27.1 µM), usual class: inhibitors | hit rate 4% among 560
# APE1 inh-2 = confirmation of inhibitors of human APE1 endonuclease; shares compounds with APE1 inh-1; purified APE1, fluorogenic abasic-site DNA cleavage; Potency, µM (doses to about 57.1 µM), hits mostly inhibitors; hit rate 44% among 750; AID 2572; also: nearly all actives have a fitted effect of over 30% in size
# APE1 FP = APE1 (human) DNA binding inhibition, fluorescence polarization; hit rate 7% among 480; Potency, µM (series often up to 28.5 µM), hits mostly inhibitors; APE1 binding to TAMRA-labelled double-stranded DNA, fluorescence polarization displacement; shares compounds with APE1 inh-1
# Numbers stand for hits; . = inactive; ? = inconclusive; / = not tested or not shown; [ ] = another dose, or the depositor's remark. Only a selection was taken, and hits are over-represented in it overall. Unless noted, calls follow the shape of the dose curve; as a rule, active = well fitted curve in the direction sought with a large enough effect; inconclusive = small, poorly fitted or top-dose-only effect, or another doubt; inactive = no such curve, though single readings can be large; an effect the other way counts as inactive or inconclusive.
SMILES,PKM2 activator,APE1 inh-1,RECQ1 inh,KDM4E inh,BLM helicase inh,DNA dye displace,EndoIV counter,APE1 inh-2,APE1 FP
N#C/C(=C\c1cc(O)c(O)c(O)c1)C(N)=O,.,3.5µM,.,1µM,?,.,.,?,.
Cc1ccc(C(C2=C(O)CC(C)(C)CC2=O)C2C(=O)CC(C)(C)CC2=O)s1 (stereo not drawn),.,.,.,.,.,/,/,/,/
CCOc1ccccc1-n1nnnc1SCC(=O)NC(=O)NCc1ccco1,.,28µM,.,.,.,?,.,?,?
COC(=O)C1=C(C(=O)OC)[C@@H]2N(Cc3ccccc3)c3ccccc3[C@@]23C[C@@H](C(=O)OC)N(S(=O)(=O)c2ccc4c(c2)OCCN4C)C3=N1,.[11.5 µM],.[12.4 µM],?,.[11.4 µM],.[12.4 µM],/,/,/,/
CC(=O)c1ccc(Nc2c3ccccc3cc3occc23)cc1,/,.,.,/,.,/,/,/,/
COc1ccc(C2=Nn3c(nnc3-c3ccccc3C(F)(F)F)SC2)cc1OC1CCCC1,/,.,/,/,/,/,/,/,/
NS(=O)(=O)c1cc2c(cc1Cl)NCNS2(=O)=O,.,.,.,.,.,/,.,.,/
C=CCSC1=N/C(=C\c2ccc(C(=O)O)cc2)C(=O)S1,.,.,.,?,.,/,/,?,/
CCN(CC)Cc1cc(O)c(CN(CC)CC)cc1O,.,6.3µM,25µM,?,.,/,/,?,/
COc1cc(/C=C(\C#N)C(=O)c2ccc(O)c(O)c2)cc(I)c1O,/,6µM,0.89µM,10µM,/,/,.,?,/
COc1ccc(-n2nnnc2SCC(N)=O)cc1,.,.,.,.,.,/,/,/,/
O=C(CSc1nnnn1-c1ccccc1)NC(=O)NCc1ccco1,.,28µM,.,.,.,?,.,?,?
O=C(Nc1ccc(-n2nncc2-c2ccco2)cc1)c1cccc(F)c1,.,.,.,.,.,/,/,/,/
COc1ccc(-c2nc3cnc(N4CCN(C)CC4)nc3n(C)c2=O)cc1,/,.,.,/,.,/,/,/,/
Cc1ccc(S(=O)(=O)N2CCCCC2)cc1C(=O)Nc1ccc(S(=O)(=O)Nc2ncccn2)cc1,.,?,?,.,.,/,/,?,/
Cc1cc(N)n(-c2ccc(Oc3ccccc3)c(S(=O)(=O)O)c2)n1,.,35µM,.,.,.,.,.,?,.
COc1ccc(-n2c(=O)c(-c3cccs3)nc3cnc(N4CCOCC4)nc32)cc1,/,.,.,/,.,/,/,/,/
CN1CCc2cc3c(c4c2[C@H]1[C@H](O)c1ccccc1-4)OCO3,.,?,.,18µM,.,4.5µM,8.9µM,11µM,13µM
Cc1ccc(/C=C2\SC(=S)N(c3cccnc3)C2=O)o1,.,16µM,?,11µM,.,?,.,.,.
CC(=O)Oc1ccc2c(c1)CC[C@@H]1[C@@H]2CC[C@]2(C)[C@@H](O)CC[C@@H]12,/,.,/,/,/,/,/,/,/
Cc1ccccc1N=C1NC(=O)/C(=C/c2cccn2-c2cccc(C(=O)O)c2)S1,.,18µM,.,.,.,.,.,11µM,?
O=C(NCc1ccccc1)[C@]1(C(F)(F)F)C[C@H](CCC2CCCCC2)CCCO1,/,.,.,/,.,/,/,/,/
Cc1sc2cc3c(c(C(=O)c4ccccc4)[n+]2c1C)-c1cccc2cccc-3c12,.,.,.,?,.,/,/,/,/
C=C(CO)C1Cc2c(ccc3c2OC2COc4cc(OC)c(OC)cc4C2C3=O)O1 (stereo not drawn),/,.,.,.,.,/,/,/,/
Oc1ccc(CN2CCc3ccccc3C2)c2cccnc12,.,.,.,?,.,/,/,/,/
O=C(CSc1nnc(COc2ccccc2Cl)o1)NC(=O)NCc1ccco1,.,11µM,.,.,.,?,.,14µM,.
COc1cccc(CCc2ccccc2OCC(CN(C)C)OC(=O)CCC(=O)O)c1 (stereo not drawn),/,/,/,/,.,/,/,/,/
